Rab7 wt GTP bind: alters GTP binding to wildtype dog Rab7; GTP binding activity (percent of control), % at 10 µM; 0.055% of 190,000 active; AID 758; GST-Rab7 beads, fluorescent GTP binding, flow cytometry; actives lie on both sides; untreated = 100%, excess cold GTP = 0%;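 active means fluorescent GTP binding to Rab7 beads changed by at least 20 points from the 100% baseline, either direction, mostly lower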;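 further: median green fluorescence of bound Bodipy-FL-GTP per Rab7 bead population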
Cdc42 wt GTP: human Cdc42 wildtype GTP binding change, either direction; GST-Cdc42 beads, Bodipy-GTP binding, flow cytometry; actives lie on both sides; percent activity (GTP binding), % at 10 µM; 0.2% of 190,000 active; P60953;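 active means percent activity GTP binding at least 20 points away from the 100% baseline, either down as inhibitor or up as activator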;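 further: median bead fluorescence of bound Bodipy-FL-GTP at 100 nM; 0% = excess unlabeled GTP control and 100% = no compound control; below 100% means less GTP binding so inhibitor and above means activator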
Target sequence (P60953 whole entry, looked up): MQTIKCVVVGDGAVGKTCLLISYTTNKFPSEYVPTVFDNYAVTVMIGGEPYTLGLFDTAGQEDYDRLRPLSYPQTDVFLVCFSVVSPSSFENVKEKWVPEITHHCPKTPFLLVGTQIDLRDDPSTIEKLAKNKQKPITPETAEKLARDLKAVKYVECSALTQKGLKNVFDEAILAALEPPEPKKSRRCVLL
HRas wt GTP bind: changes GTP binding to wildtype human HRas; 0.14% of 190,000 active; GTP binding activity, % at 10 µM; GST-Ras wt beads, Bodipy-FL-GTP binding, flow cytometry; actives lie on both sides; P01112;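 active means GTP binding activity at least 20% away from the 100% baseline, either lowered as inhibitor or raised as activator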;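 further: 0% = unlabeled GTP competition control and 100% = no-compound control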
Target sequence (P01112 whole entry, looked up): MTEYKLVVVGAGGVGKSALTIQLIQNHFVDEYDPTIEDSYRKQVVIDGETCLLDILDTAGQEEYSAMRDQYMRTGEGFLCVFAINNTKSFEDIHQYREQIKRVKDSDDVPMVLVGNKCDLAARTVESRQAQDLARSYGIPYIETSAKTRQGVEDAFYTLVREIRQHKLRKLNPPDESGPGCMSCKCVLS
Rab2 wt GTP: changes GTP binding to wildtype dog Rab2A, up or down; P61105; GST-Rab2 wt beads, Bodipy-GTP binding, flow cytometry; GTP binding activity, % at 10 µM; 0.19% of 190,000 active; AID 760;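 active means GTP binding activity at least 20 points away from 100%, either lowered or raised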;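 further: 0% = beads with excess unlabeled GTP and 100% = no-compound control corrected for plate trend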
Rac1 mut GTP: human Rac1 activated mutant GTP binding change; P63000; GST-Rac1 activated beads, fluorescent GTP binding, flow cytometry; actives lie on both sides; 100% means binding = to untreated wells; percent activity (GTP binding), % at 10 µM; 0.11% of 190,000 active;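 active means GTP binding at least 20 percentage points away from the 100% baseline, in either direction, so actives lie on both sides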
Rac1 wt GTP bind: modulators of human Rac1 wildtype GTP binding. 0.27% of 190,000 active. P63000. GST-Rac1 beads, fluorescent GTP binding, flow cytometry; actives lie on both sides; 0 = cold GTP competed, 100 = untreated. GTP binding activity (% of control), % at 10 µM. AID 757;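 active means GTP binding activity at least 20 points away from the 100% control level, either lower or higher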
* marks the source's active call; other numbers are inactive results; ? = inconclusive; [ ] = another dose, or the depositor's remark. Sampled rows, rich in hits. Any-hit rate of the full collection: about 0.37%.

SMILES | Rab7 wt GTP bind | Cdc42 wt GTP | HRas wt GTP bind | Rab2 wt GTP | Rac1 mut GTP | Rac1 wt GTP bind
Cc1cn2c(nc(=O)c3cccnc32)s1 | 92 | 85 | 86 | 83 | 89 | 76*
COC(=O)C1=C(C)OC(N)=C(C#N)C1c1c(C)nn(-c2ccccc2)c1Cl (stereo unspecified) | 99 | 102 | 102 | 101 | 99 | 104
COc1ccccc1-n1c(SC)nc(O)cc1=O | 101 | 100 | 98 | 100 | 99 | 104
N#Cc1c(=O)c2nc(NCCCO)ncc2n2c(=O)c3ccccc3[nH]c12 | 96 | 84 | 91 | 86 | 93 | 103
CCOc1ccccc1C(=O)Nc1cccc(-c2ccc3nncn3n2)c1 | 92 | 73* | 78* | 75* | 88 | 73*
O=C(CCOc1ccccc1)Nc1nnc(-c2ccc3c(c2)OCCO3)o1 | 99 | 89 | 88 | 90 | 88 | 90
Nc1c(S(=O)(=O)c2cccc(Cl)c2)c2nc3ccccc3nc2n1/N=C/c1ccc(O)c(O)c1 | ? | 63* | 63* | 76* | 80 | 79*
Cc1cc(C(=O)N=Nc2c(O)n(C(C)C)c3ccccc23)n[nH]1 | 97 | 94 | 96 | 96 | 93 | 93
COc1ccc(S(N)(=O)=O)cc1C(=O)NCC1(N2CCCCC2)CCCCC1 | 100 | 100 | 102 | 101 | 99 | 102
Cn1nnnc1SCc1ccc(C(=O)Nc2nccs2)cc1 | 82 | 75* | 73* | 72* | 83 | 71*
CCn1c(NCc2cccs2)nc2ccccc21 | 97 | 105 | 100 | 99 | 99 | 106
CS(=O)(=O)Nc1ccc(Br)cc1C(=O)c1ccccc1 | 102 | 69* | 99 | 97 | 99 | 103
N#CCc1c(C#N)c(N)nc(N2CCN(C=O)CC2)c1C#N | 89 | 78* | 79* | 77* | 86 | 73*
COc1cc(NC(=O)COC(=O)/C=C/c2ccc(Cl)cc2Cl)cc(OC)c1 | 96 | 99 | 98 | 96 | 98 | 96
Cc1nc(-c2cnn(-c3ccccc3)c2)c2cc(C)oc2n1 | 80 | 70* | 72* | 75* | 79* | 77*
CCOc1cccc(-c2nn3c(-c4ccco4)nnc3s2)c1 | 91 | 80 | 80 | 78* | 90 | 88
Clc1ccc(Cn2ncc3c(N4CCCC4)ncnc32)cc1 | 97 | 99 | 100 | 100 | 97 | 100
COc1cccc(OC)c1-c1nn2c(-c3cc(-c4ccccc4)n[nH]3)nnc2s1 | ? | 179*[activator] | 162*[activator] | 167*[activator] | ? | 206*[activator]
COc1ccc(S(=O)(=O)NCC2CCCN(CC(C)(C)C)C2)cc1 (stereo unspecified) | 102 | 98 | 97 | 101 | 98 | 99
CCOc1ccc2nc(SCc3ccc(CC(=O)O)cc3)c(C#N)cc2c1 | 88 | 71* | 84 | 74* | 76* | 82
COc1ccc(/C=C2\CCCC3C2=NN(C(=O)c2scnc2C)C3c2ccc(OC)c(OC)c2)cc1OC (stereo unspecified) | 88 | 66* | 67* | 66* | 85 | 81
Cc1cccc(-c2nnc(NC(=O)c3ccc(N4C(=O)CCC4=O)cc3)s2)c1 | 101 | 107 | 105 | 103 | 101 | 113
Clc1cnc(N/N=C/c2ccco2)c(Cl)c1 | 100 | 99 | 101 | 100 | 100 | 104
Cc1ccccc1NC(=O)COC(=O)c1ccc(S(C)(=O)=O)c([N+](=O)[O-])c1 | 99 | 83 | 91 | 94 | 82 | 92
Cc1cc(=O)n2ncnc2n1COCCO | 108 | 107 | 106 | 104 | 101 | 106
CCOc1ccc(C2CC(c3c(O)c4ccccc4oc3=O)=NN2c2ccccc2)cc1OC (stereo unspecified) | 94 | 94 | 98 | 95 | 93 | 99
O=C(O)CC/C(=C\c1cccc(NC(=O)c2ccccc2Cl)c1)c1nc2ccccc2s1 | 98 | 87 | 92 | 92 | 88 | 93
